One experiment deals with MKL-1. The experiment can be described thus: qHTS assay to identify novel small-molecules to repurpose for Merkel cell carcinoma treatment (AID 1296009). Further: nearly all actives have a fitted effect of over 60% in size. Further: potency means the concentration at half of the fitted maximal effect. The note with it: MCC and control cell lines, CellTiter-Glo viability, 72 h; series mostly up to 46 µM. The gist of the method: (§1)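 Cells were incubated with compound for 72 hr at 37 degree celsius before CellTiter-Glo addition. Luminescence was normalized with no-cell wells as full cytotoxicity and DMSO as baseline.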

The next experiment concerns MKL-2. Described as above. The note with it: MCC and control cell lines, CellTiter-Glo viability, 72 h; series mostly up to 46 µM. The essentials:
as §1

A further experiment concerns NIH3T3. The description is as above. As to conditions: MCC and control cell lines, CellTiter-Glo viability, 72 h; at 44.8 µM (top of the series) unless noted. The gist of the method: as §1
In general terms: In ATP-based viability assays light output follows the ATP content of the culture.

For another experiment, the system named is UISO. The experiment is described as above. As to conditions: MCC and control cell lines, CellTiter-Glo viability, 72 h; series mostly up to 46 µM. The gist of the method: as §1
Another experiment has as its system WaGa. The experiment is described as above. As to conditions: MCC and control cell lines, CellTiter-Glo viability, 72 h; series mostly up to 46 µM. The essentials:
as §1

A further experiment has as its system C33A. In words: Primary qHTS to identify gynecologic anti-cancer compounds using libraries of approved drugs and bioactive compounds (AID 1345084). Further: nearly all actives have a fitted effect of over 55% in size. The note with it: Gynecologic cancer cell panel viability, ATPlite luminescence, 48 h; series mostly up to 57.5 µM. The gist of the method:
(§2)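 Five-point cytotoxicity, 48 h drug exposure at 37 C, 5% CO2, on cells seeded 16 h beforehand. ATP content read by ATPlite luminescence.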
On the technique in general: In qHTS, concentration-response curves come from the screen itself.

For a further experiment, the system named is CAOV3. Described as above. The note with it: Gynecologic cancer cell panel viability, ATPlite luminescence, 48 h; series mostly up to 57.5 µM. The essentials:
as §2

For a further experiment, the system named is CASKI. The experiment is described as above. As to conditions: Gynecologic cancer cell panel viability, ATPlite luminescence, 48 h; series mostly up to 57.5 µM. The essentials: as §2
The subject of a further experiment is Es-2. The experiment is described as above. The note with it: Gynecologic cancer cell panel viability, ATPlite luminescence, 48 h; series mostly up to 57.5 µM. The gist of the method: as §2
The next experiment relates to MCC-26. In words: qHTS assay to identify novel small-molecules to repurpose for Merkel cell carcinoma treatment (AID 1296009). Further: nearly all actives have a fitted effect of over 60% in size. Further: potency means the concentration at half of the fitted maximal effect. The note with it: MCC and control cell lines, CellTiter-Glo viability, 72 h; series mostly up to 46 µM. The gist of the method: as §1

Each structure is given as a SMILES string. Results filed as inconclusive are left out. Activity calls are given as the source filed them. The call rests on the fitted dose curve; in most records, active means well fitted curve in the direction sought with a large enough effect; inconclusive means small, poorly fitted or top-dose-only effect, or another doubt; inactive means no such curve, though single readings can be large; an effect the other way counts as inactive or inconclusive.

Regarding `C1=C2CCCN[C@H]2[C@@H]2C[C@H]1[C@@H]1CCCCN1C2`, the Potency entry in the experiment with MKL-1, in the experiment with MKL-2, with UISO and with WaGa was “inactive” throughout. For the same compound, the call in the experiment with NIH3T3 was inactive.
Consider `CN[C@@H]1Cc2cccc3[nH]c(=O)n(c23)C1`, for which the Potency entry in the experiment with MKL-1, in the experiment on MKL-2, in the experiment with UISO and in the experiment with WaGa was “inactive” throughout.
Take `Fc1cc(Br)ccc1CBr`: the Potency result in the experiment on MKL-1, with MKL-2, in the experiment on UISO, with WaGa, with C33A and in the experiment with CAOV3 was “inactive” each time. Besides, the Potency result with CASKI and in the experiment on Es-2 was “inactive” in each case. The compound was classed as inactive with NIH3T3.
`Cc1ccccc1-n1c(Cn2cnc3c(N)ncnc32)nc2cccc(C)c2c1=O`: the Potency was 6620 nM (active) with MCC-26 and 3720 nM (active) in the experiment on UISO. Besides, the Potency result with C33A, in the experiment on CASKI and with Es-2 was “inactive” each time.
As to `Nc1ccc(Cl)cc1`, the Potency entry with MKL-1, with MKL-2, with UISO, in the experiment on WaGa, with C33A and in the experiment with CASKI was “inactive” in each case. For the same compound, the Potency entry in the experiment on Es-2 is “inactive”.
As to `Nc1ccc(N=Nc2ccccc2)cc1`, the Potency entry in the experiment on MKL-1 was “inactive”.
`Oc1ccc2c3c1O[C@H]1[C@@H](O)C=C[C@H]4[C@@H](C2)NCC[C@@]341`: the Potency entry in the experiment with MCC-26, with UISO, in the experiment on C33A, with CAOV3, in the experiment on CASKI and in the experiment with Es-2 was “inactive” throughout. Besides, in the experiment with WaGa, the Potency is 25000 nM (active).
`CCc1c(C(=O)C(N)=O)c2c(OCC(=O)O)cccc2n1Cc1ccccc1`: the Potency result with MKL-1, in the experiment on MKL-2, with UISO, in the experiment on WaGa, in the experiment on C33A and in the experiment with CAOV3 was “inactive” throughout. Also, the Potency result in the experiment on CASKI and with Es-2 was “inactive” each time. Also, in the experiment with NIH3T3, the result was inactive.
As to `CC[C@H]1C=CC=CC[C@@H](C)[C@H](O)[C@@](C)(O)C(=O)[C@@H](C)[C@H](O)[C@@H](C)C(=O)[C@@H](C)[C@H](O)[C@@H](C)C=CC(=O)O[C@@H]2[C@@H](C)[C@H](CC1)O[C@]1(CC[C@H](C)[C@H](C[C@@H](C)O)O1)[C@H]2C`, the Potency in the experiment with MKL-1 was 296 nM (active); in the experiment with MKL-2, 93.5 nM (active); with UISO it was 1660 nM (active); in the experiment on WaGa, 662 nM (active).
With `O=C(Nc1ccccc1-c1ccc(Cl)cc1)c1cccnc1Cl`, the Potency result in the experiment with MKL-1, in the experiment on MKL-2, in the experiment on UISO, in the experiment on C33A, in the experiment on CAOV3 and in the experiment on CASKI was “inactive” throughout. Moreover, the Potency result with Es-2 is “inactive”. Besides, the outcome with NIH3T3 was “inactive [at 92 µM]”.
As to `Cc1c(C(=O)c2cccc3ccccc23)c2cccc3c2n1[C@H](CN1CCOCC1)CO3`, the Potency in the experiment on MKL-1 and in the experiment with MKL-2 was 23500 nM (active) in each case.
With `CC=C(C)C(=O)N[C@@H](c1ccccc1)[C@@H](O)C(=O)O[C@H]1C[C@@]2(O)[C@@H](OC(=O)c3ccccc3)[C@@H]3[C@]4(OC(C)=O)CO[C@@H]4C[C@H](O)[C@@]3(C)C(=O)[C@H](OC(C)=O)C(=C1C)C2(C)C`, the Potency entry in the experiment with MKL-1 and with MKL-2 was “inactive” each time.
With `C[C@@]12OC(=O)[C@]1([C@@H](O)[C@@H]1C=CCCC1)NC(=O)[C@H]2CCCl`, the Potency is 1180 nM (active) with MKL-1, 526 nM (active) in the experiment with MKL-2, 1480 nM (active) with UISO and 662 nM (active) in the experiment with WaGa.
Take `Cc1cc(O)ccc1Cl`: the Potency entry with MKL-1, in the experiment with MKL-2, in the experiment with UISO, with WaGa, in the experiment with C33A and with CAOV3 was “inactive” in each case. Besides, the Potency entry with CASKI and in the experiment on Es-2 was “inactive” each time. Besides, the result with NIH3T3 was inactive.
With `O=S(=O)(O)C(F)(F)C(F)(F)C(F)(F)C(F)(F)F`, the Potency result with MKL-1, with MKL-2, with UISO, in the experiment with WaGa, in the experiment on C33A and in the experiment on CASKI was “inactive” each time. Moreover, in the experiment on Es-2, the Potency result is “inactive”. Further, in the experiment on NIH3T3, the outcome is “inactive [at 92 µM]”.
For the compound `C[C@](O)(COc1ccc(C#N)cc1)C(=O)Nc1ccc(C#N)c(C(F)(F)F)c1`, the Potency entry in the experiment with MKL-1, with MKL-2, in the experiment with UISO and with WaGa was “inactive” each time.
On to `Cc1ccc(Cl)c(O)c1`, for which the Potency entry in the experiment on MKL-1, with MKL-2, in the experiment with UISO, in the experiment on WaGa, in the experiment with C33A and in the experiment with CASKI was “inactive” in each case. In addition, the Potency entry in the experiment on Es-2 is “inactive”. The outcome in the experiment on NIH3T3 was inactive.
`CC(=Cc1csc(C)n1)[C@@H]1C[C@H]2O[C@@H]2CCC[C@H](C)[C@@H](O)[C@@H](C)C(=O)C(C)(C)[C@@H](O)CC(=O)O1`: the Potency entry in the experiment with MKL-1, in the experiment with MKL-2, with UISO and in the experiment with WaGa was “inactive” in each case.
As to `Nc1ccc([N+](=O)[O-])cc1`, the Potency entry with C33A and with CASKI was “inactive” in each case.
For the compound `C=CC(=O)NCNC(=O)C=C`, the Potency entry with MKL-1, in the experiment with UISO, with C33A, in the experiment on CASKI and in the experiment with Es-2 was “inactive” throughout.

Values taken from PubChem BioAssay (NCATS).
